According to PubChem BioAssay AID1159580 (chemical genetic matrix, 2015):
The whole screen tested about 5,500 compounds, of which about 2,000 (36%) were called active. Not shown: some 18% with an inconclusive outcome. Cut-off read from the data, not from the text of the source: active = normalized growth mostly below about 0.91 (no sharp cut-off); inconclusive = no clear call, values can overlap the other calls; inactive = mostly above about 0.92. The list shows a part of the results.

Assay: chemical genetic growth profiling, strain panel (AID 1159580);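 note: tested at 20 µM; growth read once vehicle control cultures reached saturation at 30 °C; 1 = growth at the plate median or of vehicle wells; lower values mean less growth of the strain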
Settings: growth OD

Measured: normalized growth

O=C(Cn1ccnc1[N+](=O)[O-])NCCO
inactive: S. cerevisiae deletion strains, locus YJR075W, strain HOC1, active compounds read low 1 | S. cerevisiae deletion strains, locus YKL009W, strain mrt4, active compounds read low 1.03 | S. cerevisiae deletion strains, locus YKL068W, active compounds read low 1.02 | S. cerevisiae deletion strains, locus YKL085W, strain MDH1 (second series), active compounds read low 1.03 | S. cerevisiae deletion strains, locus YKL085W, strain MDH1, active compounds read low 1.03 | S. cerevisiae deletion strains, locus YKL160W, strain elf1, active compounds read low 1.02 | S. cerevisiae deletion strains, locus YKL190W, strain CNB1, active compounds read low 1.01 | S. cerevisiae deletion strains, locus YKR001C, strain vps1, active compounds read low 1.01 | S. cerevisiae deletion strains, locus YKR026C, strain gcn3, active compounds read low 1.01 | S. cerevisiae deletion strains, locus YKR091W, strain srl3, active compounds read low 1.01 | S. cerevisiae deletion strains, locus YLL001W, strain dnm1, active compounds read low 1.01 | S. cerevisiae deletion strains, locus YLL026W, active compounds read low 1.01 | S. cerevisiae deletion strains, locus YLL041C, strain sdh2, active compounds read low 1.01 | S. cerevisiae deletion strains, locus YLR027C, strain aat2, active compounds read low 1.01 | S. cerevisiae deletion strains, locus YLR039C, strain RIC1, active compounds read low 1.08 | S. cerevisiae deletion strains, locus YLR058C, strain SHM2, active compounds read low 1.01 | S. cerevisiae deletion strains, locus YLR102C, strain apc9, active compounds read low 1.01 | S. cerevisiae deletion strains, locus YLR113W, strain HOG1, active compounds read low 0.988 | S. cerevisiae deletion strains, locus YLR221C, strain rsa3, active compounds read low 1.02 | S. cerevisiae deletion strains, locus YLR258W, strain gsy2, active compounds read low 1.02 | S. cerevisiae deletion strains, locus YLR262C, strain YPT6 (second series), active compounds read low 1.02 | S. cerevisiae deletion strains, locus YLR262C, strain YPT6, active compounds read low 1.07 | S. cerevisiae deletion strains, locus YLR268W, strain sec22, active compounds read low 0.981 | S. cerevisiae deletion strains, locus YLR320W, strain mms22, active compounds read low 1.03 | S. cerevisiae deletion strains, locus YLR330W, strain CHS5, active compounds read low 1 | S. cerevisiae deletion strains, locus YLR342W, strain FKS1 (second series), active compounds read low 1.08 | S. cerevisiae deletion strains, locus YLR342W, strain FKS1, active compounds read low 1.02 | S. cerevisiae deletion strains, locus YLR357W, strain rsc2, active compounds read low 1.01 | S. cerevisiae deletion strains, locus YLR370C, strain arc18, active compounds read low 1.02 | S. cerevisiae deletion strains, locus YLR371W, strain rom2, active compounds read low 1.01 | S. cerevisiae deletion strains, locus YLR384C, strain iki3, active compounds read low 1.03 | S. cerevisiae deletion strains, locus YLR418C, strain cdc73, active compounds read low 0.95 | S. cerevisiae deletion strains, locus YML016C, strain PPZ1, active compounds read low 1 | S. cerevisiae deletion strains, locus YML032C, strain rad52, active compounds read low 1.02 | S. cerevisiae deletion strains, locus YML120C, strain ndi1, active compounds read low 1 | S. cerevisiae deletion strains, locus YML124C, strain tub3, active compounds read low 1 | S. cerevisiae deletion strains, locus YMR058W, strain fet3, active compounds read low 1.01 | S. cerevisiae deletion strains, locus YMR078C, strain ctf18, active compounds read low 1.01 | S. cerevisiae deletion strains, locus YMR125W, strain sto1, active compounds read low 1.02 | S. cerevisiae deletion strains, locus YMR129W, active compounds read low 1.02 | S. cerevisiae deletion strains, locus YMR205C, strain PFK2, active compounds read low 1.03 | S. cerevisiae deletion strains, locus YMR223W, strain ubp8, active compounds read low 1.02 | S. cerevisiae deletion strains, locus YMR231W, strain pep5, active compounds read low 1.02 | S. cerevisiae deletion strains, locus YMR263W, strain SAP30, active compounds read low 0.993 | S. cerevisiae deletion strains, locus YMR307W, strain GAS1, active compounds read low 1.04 | S. cerevisiae deletion strains, locus YNL067W, strain RPL9B, active compounds read low 0.988 | S. cerevisiae deletion strains, locus YNL071W, strain lat1, active compounds read low 1 | S. cerevisiae deletion strains, locus YNL128W, strain TEP1, active compounds read low 0.991 | S. cerevisiae deletion strains, locus YNL153C, strain GIM3, active compounds read low 0.97 | S. cerevisiae deletion strains, locus YNL183C, strain NPR1, active compounds read low 0.955 | S. cerevisiae deletion strains, locus YNL209W, strain ssb2, active compounds read low 1.02 | S. cerevisiae deletion strains, locus YNL233W, strain BNI4, active compounds read low 1 | S. cerevisiae deletion strains, locus YNL248C, strain rpa49, active compounds read low 1.01 | S. cerevisiae deletion strains, locus YNL250W, strain rad50, active compounds read low 0.99 | S. cerevisiae deletion strains, locus YNL271C, strain bni1, active compounds read low 0.999 | S. cerevisiae deletion strains, locus YNL298W, strain CLA4, active compounds read low 1.01 | S. cerevisiae deletion strains, locus YNL307C, strain MCK1, active compounds read low 1.03 | S. cerevisiae deletion strains, locus YNL322C, strain KRE1 (second series), active compounds read low 1.02 | S. cerevisiae deletion strains, locus YNL322C, strain KRE1, active compounds read low 1.01 | S. cerevisiae deletion strains, locus YNR049C, strain mso1, active compounds read low 1.01 | S. cerevisiae deletion strains, locus YNR052C, strain pop2, active compounds read low 1.01 | S. cerevisiae deletion strains, locus YOL006C, strain TOP1, active compounds read low 1.06 | S. cerevisiae deletion strains, locus YOL012C, strain htz1 0.906 | S. cerevisiae deletion strains, locus YOL147C, strain pex11, active compounds read low 1.01 | S. cerevisiae deletion strains, locus YOR001W, strain rrp6, active compounds read low 1.02 | S. cerevisiae deletion strains, locus YOR061W, strain CKA2, active compounds read low 1 | S. cerevisiae deletion strains, locus YOR069W, strain VPS5, active compounds read low 1.01 | S. cerevisiae deletion strains, locus YOR070C, strain gyp1, active compounds read low 1.03 | S. cerevisiae deletion strains, locus YOR080W, strain dia2, active compounds read low 1.01 | S. cerevisiae deletion strains, locus YOR083W, strain WHI5, active compounds read low 1.02 | S. cerevisiae deletion strains, locus YOR106W, strain vam3, active compounds read low 1.02 | S. cerevisiae deletion strains, locus YOR136W, strain idh2, active compounds read low 1.01 | S. cerevisiae deletion strains, locus YOR144C, strain elg1, active compounds read low 1.01 | S. cerevisiae deletion strains, locus YOR184W, strain ser1, active compounds read low 1.05 | S. cerevisiae deletion strains, locus YOR231W, strain MKK1, active compounds read low 0.986 | S. cerevisiae deletion strains, locus YOR265W, strain rbl2, active compounds read low 1.03 | S. cerevisiae deletion strains, locus YOR270C, strain vph1, active compounds read low 1.03 | S. cerevisiae deletion strains, locus YOR290C, strain snf2, active compounds read low 1.01 | S. cerevisiae deletion strains, locus YOR316C, strain cot1, active compounds read low 1 | S. cerevisiae deletion strains, locus YPL051W, strain arl3, active compounds read low 1.02 | S. cerevisiae deletion strains, locus YPL055C, strain LGE1, active compounds read low 0.955 | S. cerevisiae deletion strains, locus YPL078C, strain atp4, active compounds read low 1.01 | S. cerevisiae deletion strains, locus YPL106C, strain sse1, active compounds read low 1.02 | S. cerevisiae deletion strains, locus YPL240C, strain hsp82, active compounds read low 1.01 | S. cerevisiae deletion strains, locus YPL241C, strain CIN2, active compounds read low 1.01 | S. cerevisiae deletion strains, locus YPL256C, strain CLN2, active compounds read low 0.977 | S. cerevisiae deletion strains, locus YPR119W, strain clb2, active compounds read low 1.01 | S. cerevisiae deletion strains, locus YPR141C, strain kar3, active compounds read low 1.01 | S. cerevisiae deletion strains, locus YPR163C, strain tif3, active compounds read low 1.01 | S. cerevisiae deletion strains, locus YPR167C, strain met16, active compounds read low 1.02 | S. cerevisiae deletion strains, strain wtn01, active compounds read low 1 | S. cerevisiae strains, strain wild type, active compounds read low 1.01
